High-throughput results (PubChem)
Most compounds without a hit are left out; they make up all but 2.2% or so of the library.
CHO-K1 Ca antag = nonselective inhibitor or artifact in parental CHO-K1 cells. inhibition, % at 3 µM. actives 0.6% (n = 360,000). ATP-induced calcium, Fluo-8 fluorescence. AID 602250;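 active means inhibition above a per-plate cutoff, the plate's mean sample inhibition plus 3 SD, cut at about 24% in these data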;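 further: 0% = DMSO plus EC80 ATP and 100% = DMSO alone without ATP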
ANO1 block = blocks the mouse calcium-activated chloride channel TMEM16A; Q8BHY3; HEK293 TMEM16A/YFP iodide influx fluorescence, ionomycin; AID 588511; actives 1.2% (n = 310,000); normalized B-score (activity score, 25-100; higher = stronger inhibition) at 10 µM;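 active means ratio plate-corrected score three or more library SD toward inhibition, starting fluorescence score within five deviations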;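 further: score derived from kinetic fluorescence span divided by baseline fluorescence per well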
Target sequence (Q8BHY3 whole entry, looked up): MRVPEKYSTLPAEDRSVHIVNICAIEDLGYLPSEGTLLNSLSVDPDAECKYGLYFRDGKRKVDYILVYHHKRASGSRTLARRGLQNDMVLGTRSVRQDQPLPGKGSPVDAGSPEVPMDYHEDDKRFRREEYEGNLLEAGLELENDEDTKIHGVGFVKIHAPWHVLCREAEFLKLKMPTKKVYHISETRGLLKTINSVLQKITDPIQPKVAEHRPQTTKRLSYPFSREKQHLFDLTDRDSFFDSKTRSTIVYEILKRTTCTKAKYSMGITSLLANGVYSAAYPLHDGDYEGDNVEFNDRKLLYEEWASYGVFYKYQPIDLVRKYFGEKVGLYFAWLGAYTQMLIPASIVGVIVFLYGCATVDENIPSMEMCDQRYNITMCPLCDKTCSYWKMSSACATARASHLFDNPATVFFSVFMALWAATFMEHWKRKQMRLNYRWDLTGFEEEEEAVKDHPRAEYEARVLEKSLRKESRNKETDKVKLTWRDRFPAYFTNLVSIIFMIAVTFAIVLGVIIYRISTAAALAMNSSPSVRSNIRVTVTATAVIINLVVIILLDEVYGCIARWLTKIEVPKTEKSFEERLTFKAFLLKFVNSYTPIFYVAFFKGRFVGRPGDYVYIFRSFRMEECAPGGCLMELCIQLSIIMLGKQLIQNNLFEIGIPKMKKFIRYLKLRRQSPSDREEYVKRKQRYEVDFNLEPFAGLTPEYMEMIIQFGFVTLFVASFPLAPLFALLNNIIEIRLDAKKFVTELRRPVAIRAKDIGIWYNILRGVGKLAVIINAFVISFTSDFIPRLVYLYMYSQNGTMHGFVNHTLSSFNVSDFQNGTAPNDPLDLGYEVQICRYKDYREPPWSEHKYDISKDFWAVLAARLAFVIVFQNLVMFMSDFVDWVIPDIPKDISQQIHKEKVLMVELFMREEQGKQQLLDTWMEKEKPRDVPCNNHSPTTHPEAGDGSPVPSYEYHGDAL
NTR1 agonist = activates human neurotensin receptor 1. NTR1-U2OS beta-arrestin-GFP spot imaging, agonist mode. activation, % at 20 µM. actives 0.17% (n = 330,000). AID 493036;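 active means activation at or above 40% of the spot to cytoplasm intensity ratio, with at least 20 cells analyzed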;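 further: 0% = DMSO without peptide and 100% = 100 nM NTR1 peptide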
CHO-K1 Ca PAM = M1 PAM counterscreen hit in parental CHO-K1 cells; ATP EC20, Fluo-8 calcium fluorescence; 0% at ATP EC20, 100% at ATP max; actives 0.02% (n = 360,000); activation, % at 3 µM; AID 602247;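 active means activation above the run cutoff, the mean activation of all test compounds plus 3 SD, cut at about 40% in these data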;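 further: peak over basal fluorescence ratio in a 140 s read after ATP addition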
ANO1 activ = activators or potentiators of mouse TMEM16A chloride channel; HEK293 TMEM16A/YFP-H148Q/I152L, iodide quench fluorescence; stronger effect = lower value; B-score at 10 µM; actives 0.3% (n = 340,000);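 active means fluorescence-ratio B-score plate-corrected deviation score at least 3 library SD below zero, with starting fluorescence score within 5 deviations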;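 further: channel opened by trigger with iodide after compound preincubation; score built on the fluorescence ratio of max minus min over baseline; more negative score means more quench and so TMEM16A activation or potentiation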
M1 ag parental = counter-screen for M1 agonists: effect in parental CHO-K1 cells; Fluo-8 calcium fluorescence; scaled to maximal ATP response, vehicle zero; activation, % at 3 µM; actives 0.48% (n = 360,000); AID 602248; in the data active means activation above about 15%;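 further: untransfected CHO-K1 host cells lacking M1 receptor as counterscreen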
* = called active by the depositor; i = inactive; . = no result given.

SMILES	CHO-K1 Ca antag	ANO1 block	NTR1 agonist	CHO-K1 Ca PAM	ANO1 activ	M1 ag parental
COc1cc(-c2noc(C)c2-c2ccc3[nH]ccc3c2)cc(OC)c1OC	-10.8	i	2.0	2.3	i	1.5
COCC(=O)Nc1cc(Cl)ccc1C	8.5	i	-0.2	22.5	i	1.2
Nc1c(Cl)cc(C(=O)NC2CC2)cc1Cl	-8.2	.	.	-5.6	i	0.0
CC(C)NC(=S)NC(=O)c1ccc(Cl)cc1Cl	-14.1	i	-1.1	16.6	i	1.1
Cc1nn(S(=O)(=O)c2ccccc2)c(C)c1Sc1ccc([N+](=O)[O-])cc1	-3.8	25*	2.0	-2.3	i	5.7
C[C@H](CO)N1C[C@H](C)[C@H](CN(C)C(=O)Nc2ccc(F)cc2)OCc2cnnn2CCCC1=O	-3.8	.	.	-0.2	.	0.2
CC(C)(C)NC(=O)NC(=O)CSc1nnc(-c2ccccc2F)n1N	33.3*	i	-0.7	-7.7	i	-0.1
CC1CCCN(S(=O)(=O)c2cc(C(=O)NCCc3ccc(S(N)(=O)=O)cc3)ccc2Cl)C1 (stereo unspecified)	-10.9	.	.	16.3	i	6.2
CC(C)(C)C(=O)Nc1nc(-c2ccc3c(c2)OCO3)cs1	-1.2	i	2.0	-13.2	i	15.4*
COc1cc(C)ccc1Oc1ccc([N+](=O)[O-])cc1	-13.8	.	.	21.6	i	-0.5
Cn1nnnc1SCc1nnc(-c2ccccc2Br)o1	-15.4	i	0.5	14.3	i	0.4
CCCCn1c(OC(=S)N(CC)CC)cc(C)nc1=S	9.2	.	.	5.6	.	1.5
Cc1ccccc1C(=O)N(Cc1nc2ccccc2c(=O)[nH]1)C1CCCC1	1.5	i	1.0	12.2	i	2.1
CCSC1=NSC2=NC(=O)/C(=C\c3coc4ccccc4c3=O)C(=N)N12	48.3*	i	.	-13.6	i	58.6*
Cc1nn(-c2ccccc2)c(Cl)c1/C=C/C(=O)c1ccccc1	28.4*	i	5.6	-5.9	i	-0.2
COc1ccccc1NC(=O)Nc1nc(C(N)C(C)C)cs1 (stereo unspecified)	-9.4	.	.	16.4	.	0.6
O=C(NC(Cc1c[nH]c2ccccc12)C(=O)O)OCC1c2ccccc2-c2ccccc21 (stereo unspecified)	-1.1	.	.	22.5	.	0.5
CCCCCCN1CCN(C2CN(Cc3cn(Cc4cccc(C(F)(F)F)c4)nn3)S(=O)(=O)C2)CC1 (stereo unspecified)	-30.1	.	.	11.6	.	5.8
CC(C)(C)S(=O)(=O)N1C[C@H]2CC/C=C\C/C(c3ccccc3)=C\2[C@@H]1CCO	0.7	.	.	-11.2	.	-0.1
CCOC(=O)[C@H]1[C@H]2COc3ccc(Cl)cc3[C@@H]2N2C(=O)c3cc(F)c(F)cc3NC(=O)[C@@]12C	-7.5	i	-4.1	7.7	i	-0.3
COc1ccccc1N1C(=O)C2C(C(=O)c3ccccc3)=NN(c3ccc(Br)cc3)C2C1=O (stereo unspecified)	30.1*	i	6.3	-1.4	i	31.4*
Cn1cc(/C=C2\SC(=O)NC2=S)c2ccccc21	-15.0	i	-1.7	13.9	-4.62*	0.1
N=c1c(-c2nc3ccccc3[nH]2)cc(C(=O)c2ccco2)nn1-c1ccccc1	-10.6	i	5.7	13.8	i	3.2
CC(C)c1nc(SCC(=O)Nc2c[nH]c(=O)[nH]c2=O)c2cnn(-c3ccccc3)c2n1	40.5*	i	1.1	3.3	i	-0.7
Fc1cc(Br)ccc1Nc1nc2ccccc2n2nnnc12	-2.6	i	-4.4	14.4	i	0.8
SMILES	CHO-K1 Ca antag	ANO1 block	NTR1 agonist	CHO-K1 Ca PAM	ANO1 activ	M1 ag parental
Cc1ccc(/C=C(\NC(=O)c2ccccc2)C(=O)NCCN2CCOCC2)o1	24.4*	i	1.7	-13.4	i	-0.7
CC(CN1CCN(CCOCCO)CC1)CN1c2ccccc2Sc2ccc(Cl)cc21 (stereo unspecified)	-2.4	.	.	9.5	.	5.8
CC(=O)NC1=NC(=O)/C(=C/c2cc(C)n(-c3cccc(C(=O)O)c3)c2C)S1	-9.6	.	-0.9	19.4	-6.38*	1.8
CC(=O)N(C(C)=O)c1ccc(Oc2ccc(Oc3ccc(N(C(C)=O)C(C)=O)cc3)cc2)cc1	-2.5	.	.	9.1	.	13.6
O=C1COc2ccc(C(=O)CSc3nnc(NCc4ccccc4)s3)cc2N1	4.3	i	0.4	6.3	i	17.0*
COc1cc(/C=C2\SC(=S)N(NC(=O)c3ccc(O)cc3)C2=O)ccc1O	13.3	i	-0.8	-20.8	i	23.5*
COC(=O)CCCn1cc(CN2CC(N3CCN(Cc4cccc(C)c4)CC3)CS2(=O)=O)nn1 (stereo unspecified)	-6.4	.	.	-11.7	.	-0.5
CCCCCCn1cc(CN2CC(N3CCN(CCN(C)C)CC3)CS2(=O)=O)nn1 (stereo unspecified)	-25.2	.	.	20.2	.	0.8
O=C(NCCO)c1ccc2nc(-c3ccco3)c(-c3ccco3)nc2c1	-1.1	i	-3.0	11.2	i	-0.1
COc1ccccc1C1CCN(c2cc(O)ccc2[N+](=O)[O-])CC1	0.0	100*	3.0	5.5	i	6.2
Cn1nccc1C(=O)c1ccc(Cl)cc1	24.2*	i	1.8	-9.5	i	-0.5
CCCSc1nnc(NC(=O)Nc2ccc(F)cc2)s1	24.1*	100*	3.1	-3.3	i	3.4
OCc1nc2ccccc2n1Cc1ccc(Cl)cc1	4.8	i	0.8	-4.3	i	2.4
Cc1nnc(C)c2c(C)n(Cc3ccc4c(c3)OCO4)c(C)c12	23.8*	i	-0.4	-7.6	i	0.4
COc1cc(/C=C2\SC(=S)N(NC(=O)c3cccnc3)C2=O)ccc1O	19.6	i	1.8	-6.2	i	4.0
Cc1ccc(C(C)NC(=O)CSc2ccc(S(=O)(=O)N3CCOCC3)cn2)cc1C (stereo unspecified)	-8.1	.	.	-8.7	i	0.8
O=S(c1cc(Cl)cc(Cl)c1O)c1cc(Cl)cc(Cl)c1O	-10.3	.	.	0.4	.	2.6
Cc1ccsc1C(=O)N1CCCC1(C)C(=O)NCC(C)C (stereo unspecified)	-1.8	.	.	-0.4	.	0.1
COc1ccc(C(c2c(C)[nH]n(C(N)=S)c2=O)C(C#N)C#N)cc1 (stereo unspecified)	-6.2	i	3.3	12.3	i	0.3
COc1ccc(Cl)cc1N(CC(=O)NCc1ccccn1)S(=O)(=O)c1ccc(C)cc1	2.8	.	.	4.5	.	2.6
Cc1ccc(C(=O)NNC(=O)c2ccco2)cc1	-2.3	i	0.3	2.2	i	0.6
